Source: PubChem BioAssay (EPA / NIEHS)
Values joined by “and” are separate entries in the source; they are usually repeats but may differ in a detail not shown here. Equal entries are not always repeated. Results filed as inconclusive are left out. The source holds several records for some structures; these can differ, active in one and inactive in another. Active and inactive are the calls of the source. How the source made its calls, unless noted: active means hit-call score of the fitted dose curve at least 0.9, where 1 is the maximum; inactive means score below 0.9.

Tests used:
[1] = CCTE_Mundy_HCI_Cortical_NOG_NeuronCount: CCTE's Neurite Outgrowth Assay in rat cortical cells for Neuron Count, Mundy Lab (AID 2284236; active means hit-call score of the fitted dose curve at least 0.9, where 1 is the maximum;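 further: neurons counted by imaging betaIII-tubulin and Hoechst stained cortical cells; cells exposed to compound for about 48 hours before fixation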)
Summary of the method: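 Read-out: neuron number by high-content imaging of betaIII-tubulin (Alexa Fluor-488) and Hoechst-labelled rat primary cortical cells.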

[2] = CCTE_Mundy_HCI_Cortical_NOG_BPCount: CCTE's Neurite Outgrowth Assay in rat cortical cells for Branch Point Count, Mundy Lab (AID 2284237);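 on AC50: branch points counted about two days after chemical exposure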
Summary of the method: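 Measured 50.33 h after dosing, this morphology endpoint uses rat primary cortical cultures labelled for betaIII-tubulin. Branch points are quantified by high-content imaging, with DMSO as negative control and baseline.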

[3] = TAMU_HCS_1.5hr_SingleDonor1434_Cytotoxicity: Cytotoxicity Assessment using High-content Screening (HCS) Fluorescent Imaging for the Texas A&M University (TAMU) 1.5-hr Human Induced Pluripotent Stem Cell (iPSC)-derived Cardiotoxicity Assay (AID 2284234; active means hit-call score of the fitted dose curve at least 0.9, where 1 is the maximum)
Summary of the method: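 Human iPSC-derived cardiomyocytes dosed at 0.2, 1, 10, 100 uM final (0.5% DMSO) for 90 min at 37 C. Hoechst 33342-stained nuclei counted by 10x high-content imaging; POD is EC10, a 10% drop in total cell count versus DMSO.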

[4] = TAMU_PeakParms_SingleDonor1434_QT: Texas A&M University (TAMU) 1.5-hr Human Induced Pluripotent Stem Cell (iPSC)-derived Cardiomyocytes Calcium (Ca+2) Flux Assay for Cardiotoxicity: QT (decay-rise ratio) (AID 2284235; active means hit-call score of the fitted dose curve at least 0.9, where 1 is the maximum)
Summary of the method: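 iPSC-derived cardiomyocytes (single donor 1434) dosed at 0.2, 1, 10, 100 uM final in 0.5% DMSO, 90 min at 37C. Ca2+ flux fluorescence decay/rise ratio; EC05 (5% increase versus DMSO) as POD, excluding beat-arrest and severe-notch data.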

[5] = UKN2_HCS_IMR90_cell_viability: Viability Assessment in the University of Konstanz (UKN) Leist Lab Neural Crest Cell Migration Assay in human induced IMR90 Pluripotent Stem Cells (UKN2) (AID 2284233);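 further: viability of neural crest cells differentiated from IMR90 iPSC measured by calcein-AM fluorescence imaging; cells exposed to compound for 24 h after a 24 h migration phase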
Summary of the method: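 iPSC-derived (IMR90) neural crest cells seeded around silicone stoppers on PLO/laminin/fibronectin; after 24 h migration in N2-S with EGF/FGF, chemical added for 24 h. Calcein-AM/Hoechst stained 30 min, high-content imaged; bidirectional fit versus DMSO.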

[6] = read-out: Interleukin 17A (IL17A), IL17A (gene 3605); test: BSK_BT_xIL17A: BioMAP Diversity Plus: BT Assay for Interleukin 17A (IL17A) Biomarker Activity (AID 2284229); details: primary human B cells with PBMC
Summary of the method: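 Co-culture of human B cells and PBMC, dosed for 24 h in 96-well format. Secreted IL-17A measured with Luminex xMAP; gain-direction fitting against DMSO as baseline.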

[7] = read-out: Tumor necrosis factor (Homo sapiens) (UniProt P01375); test: BSK_BT_xTNFa: BioMAP Diversity Plus: BT Assay for Tumor necrosis factor alpha (TNF-alpha) Biomarker Activity (AID 2284230); details: primary human B cells with PBMC
Summary of the method: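 B cells with PBMC in co-culture, dosed and sampled at 24 h; secreted TNF-alpha measured by Luminex xMAP bead assay. Activity fitted in the gain direction against DMSO as negative control and baseline.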

[8] = read-out: Vascular cell adhesion molecule 1 (VCAM1), VCAM1 (gene 7412); test: BSK_MyoF_VCAM1: BioMAP Diversity Plus: MyoF Assay for Vascular cell adhesion molecule 1 (VCAM1) Biomarker Activity (AID 2284231); details: primary human lung fibroblasts
Summary of the method: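 Primary human lung fibroblasts (BioMAP MyoF system) dosed with chemical, VCAM-1 measured by ELISA 24 hours later. Fitted in the positive direction against DMSO; parallel SRB staining assessed cytotoxicity.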

[9] = read-out: Collagen I, COL1A1 (gene 1277); test: BSK_MyoF_CollagenI: BioMAP Diversity Plus: MyoF Assay for Collagen I Biomarker Activity (AID 2284238); details: primary human lung fibroblasts
Summary of the method: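 Primary human lung fibroblasts (MyoF system) treated 24 h; Collagen I quantified by ELISA and fitted in positive direction against DMSO. Parallel SRB total-protein staining assessed overt cytotoxicity.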

[10] = UKN4_HCS_LUHMES_cell_viability: Viability Assessment in the University of Konstanz (UKN) Leist Lab Neurite Outgrowth Assay in human LUHMES cells (UKN4) (AID 2284232)
Summary of the method: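 LUHMES precursors differentiated 2 days, replated at 30000 cells/well without cAMP/GDNF, then compound-treated 24 h. Viability from Hoechst H-33342 and calcein-AM live staining (30 min) by high-content fluorescence imaging; bidirectional fit versus DMSO.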

Sequence of Tumor necrosis factor (Homo sapiens) (P01375 whole entry, looked up): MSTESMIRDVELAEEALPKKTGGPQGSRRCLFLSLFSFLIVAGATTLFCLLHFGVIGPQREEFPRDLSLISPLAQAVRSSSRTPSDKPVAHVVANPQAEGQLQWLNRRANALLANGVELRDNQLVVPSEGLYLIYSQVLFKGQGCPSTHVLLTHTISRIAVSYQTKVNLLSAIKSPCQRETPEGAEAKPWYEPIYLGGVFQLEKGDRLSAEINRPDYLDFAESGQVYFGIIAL

[O-][Cl+]O
outcome [1]: inactive
outcome [2]: inactive

ClC1=C(Cl)[C@]2(Cl)[C@H]3[C@H]([C@@H]4C=C[C@H]3C4)[C@@]1(Cl)C2(Cl)Cl
AC50 [3]: 83 µM (active)
outcome [4]: inactive

COC(=O)Nc1nc2ccccc2[nH]1
outcome [5]: inactive
outcome [1]: inactive
AC50 [2]: 3.98 µM (active)

c1ccc(N=Nc2ccccc2)cc1
outcome [3]: inactive

OCCOCCO
outcome [2]: inactive

CCCCCCCCn1sccc1=O
AC50 [3]: 7.87 µM (active)

CN(C)[C@@H]1C(=O)C(C(N)=O)=C(O)[C@@]2(O)C(=O)C3=C(O)c4c(O)cccc4[C@@](C)(O)[C@H]3C[C@@H]12
outcome [1]: inactive
outcome [2]: inactive

CCCCOC(=O)c1ccccc1C(=O)OCc1ccccc1
outcome [5]: inactive
outcome [1]: inactive
outcome [2]: inactive

CC(C)COC(=O)c1ccccc1C(=O)OCC(C)C
outcome [5]: inactive
outcome [1]: inactive
outcome [2]: inactive

ClC1=C(Cl)C2(Cl)C3C(Cl)C=CC3C1(Cl)C2(Cl)Cl (stereo unspecified)
AC50 [3]: 50 µM (active)
outcome [4]: inactive
AC50 [1]: 26.5 µM (active)
AC50 [2]: 12.2 µM (active)

CCNS(=O)(=O)C(F)(F)C(F)(F)C(F)(F)C(F)(F)C(F)(F)C(F)(F)C(F)(F)C(F)(F)F
AC50 [6]: 19.1 µM (active)
outcome [6]: inactive
outcome [7]: inactive
AC50 [8]: 30 µM (active) and 40.3 µM (active)
AC50 [9]: 50.6 µM (active) and 44.6 µM (active)

Nc1cc(Cl)cc(C(=O)O)c1Cl
outcome [2]: inactive

CNC(=O)Oc1cccc2c1OC(C)(C)C2
outcome [5]: inactive
outcome [1]: inactive
outcome [2]: inactive

COP(=S)(OC)SCN1C(=O)c2ccccc2C1=O
outcome [5]: inactive
outcome [1]: inactive
outcome [2]: inactive

O=P(OCCCl)(OCCCl)OCCCl
outcome [3]: inactive

Clc1ccc(C(c2ccc(Cl)cc2)C(Cl)(Cl)Cl)cc1
AC50 [3]: 50 µM (active)
outcome [4]: inactive

CC(C)(C)C(O)(CCc1ccc(Cl)cc1)Cn1cncn1 (stereo unspecified)
outcome [3]: inactive
AC50 [4]: 18.2 µM (active)
AC50 [2]: 0.162 µM (active)

CCC[CH2][Sn]([Cl])([CH2]CCC)[CH2]CCC
AC50 [10]: 0.159 µM (active)
AC50 [5]: 0.344 µM (active)
AC50 [1]: 0.079 µM (active)
AC50 [2]: 0.0886 µM (active)

C1=Cc2cccc3cccc1c23
outcome [3]: inactive
outcome [4]: inactive
